# In PubChem BioAssay (NCATS):
# Results filed as inconclusive are left out. Active and inactive are the calls of the source. Calls come from the whole dose curve; as a rule, active = well fitted inhibition curve with a large enough effect; inconclusive = small, poorly fitted or top-dose-only effect; inactive = flat fitted curve, though single readings scatter.
# Target: Ubiquitin carboxyl-terminal hydrolase 1 (Homo sapiens) (UniProt O94782)
# Assay: Inhibitors of USP1/UAF1: Pilot qHTS (AID 504865); note: nearly all actives have a fitted effect of over 35% in size;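 for activity change, negative = inhibition: rhodamine fluorescence freed from ubiquitin-rhodamine substrate followed over time; top concentration of the series differs between compounds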
# Details: purified USP1/UAF1, Ub-rhodamine cleavage fluorescence; series mostly up to 54.9 µM; activity change, negative = inhibition: at the top concentration
# Source text: Deubiquitinating enzymes (DUBs) are a class of enzymes that can cleave isopeptide bond formed between the C-terminal carboxylate of ubiquitin and a lysine side-chain amino group on the target protein. Among them, ubiquitin specific proteases (USPs) constitute the largest DUB family. Human USPs are emerging as promising targets for pharmacological intervention because of their connection to a number of human diseases, including prostate, colon and breast cancer (1, 2), pediatric acute lymphoblastic leukemia (3), and familial cylindromatosis (4). The advantage of inhibiting USPs lies in the potential specificity of therapeutic intervention that can lead to better efficacy and reduce nonspecific side effects.
# In a collaboration between the University of Delaware and the NIH Chemical Genomics Center, a high-throughput screen assay was developed to screen for USP1/UAF1 inhibitors. This miniaturized assay has a fluorescent read-out and is used to screen the NIH Molecular Libraries Small Molecule Repository (MLSMR) in order to identify a small molecule that inhibits USP1.
# NIH Chemical Genomics Center [NCGC]
# NIH Molecular Libraries Probe Centers Network [MLPCN]
# Assay Submitter (PI): Zhihao Zhuang, University of Delaware
# 1. Priolo, C., et al. (2006) The isopeptidase USP2a protects human prostate cancer from apoptosis. Cancer Res 66, 8625-8632
# 2. Popov, N., et al. (2007) The ubiquitin-specific protease USP28 is required for MYC stability. Nat Cell Biol 9, 765-774
# 3. De Pitta, C., et al. (2005) A leukemia-enriched cDNA microarray platform identifies new transcripts with relevance to the biology of pediatric acute lymphoblastic leukemia. Haematologica 90, 890-898
# 4. Kovalenko, A., et al. (2003) The tumour suppressor CYLD negatively regulates NF-kappaB signalling by deubiquitination. Nature 424, 801-805
# 3 microliters of reagents (buffer in columns 3 and 4 as negative control and 1nM USP1/UAF1 complex in columns 1, 2, and 5-48) are dispensed into Greiner black solid bottom 1536-well assay plates. Compounds are then transferred via Kalypsys pin tool equipped with 1536-pin array (10nl slotted pins, V&P Scientific, San Diego, CA). Following an incubation step of 15 min at room temperature, 1ul of Ub-Rho substrate (150nM final concentration) is added to initiate the reaction. The plates are immediately centrifuged at 1000 rpm for 15 seconds, and subsequently transferred to a ViewLux high-throughput CCD imager (PerkinElmer) wherein kinetic measurements of fluorescence are acquired using 480 nm excitation/540 nm emission filter set (6 reads every 60 seconds, see Table 1). All reagents are diluted in an assay buffer consisting of 50mM HEPES (pH 7.8), 0.5mM EDTA, 0.1 mg/ml BSA, 1mM TCEP, and 0.01% Tween-20.
# % is set by controls: 0 for no effect and ±100 for the full control effect; potency is the fitted concentration of half-maximal effect.
# Sequence of Ubiquitin carboxyl-terminal hydrolase 1 (Homo sapiens) (O94782 whole entry, looked up): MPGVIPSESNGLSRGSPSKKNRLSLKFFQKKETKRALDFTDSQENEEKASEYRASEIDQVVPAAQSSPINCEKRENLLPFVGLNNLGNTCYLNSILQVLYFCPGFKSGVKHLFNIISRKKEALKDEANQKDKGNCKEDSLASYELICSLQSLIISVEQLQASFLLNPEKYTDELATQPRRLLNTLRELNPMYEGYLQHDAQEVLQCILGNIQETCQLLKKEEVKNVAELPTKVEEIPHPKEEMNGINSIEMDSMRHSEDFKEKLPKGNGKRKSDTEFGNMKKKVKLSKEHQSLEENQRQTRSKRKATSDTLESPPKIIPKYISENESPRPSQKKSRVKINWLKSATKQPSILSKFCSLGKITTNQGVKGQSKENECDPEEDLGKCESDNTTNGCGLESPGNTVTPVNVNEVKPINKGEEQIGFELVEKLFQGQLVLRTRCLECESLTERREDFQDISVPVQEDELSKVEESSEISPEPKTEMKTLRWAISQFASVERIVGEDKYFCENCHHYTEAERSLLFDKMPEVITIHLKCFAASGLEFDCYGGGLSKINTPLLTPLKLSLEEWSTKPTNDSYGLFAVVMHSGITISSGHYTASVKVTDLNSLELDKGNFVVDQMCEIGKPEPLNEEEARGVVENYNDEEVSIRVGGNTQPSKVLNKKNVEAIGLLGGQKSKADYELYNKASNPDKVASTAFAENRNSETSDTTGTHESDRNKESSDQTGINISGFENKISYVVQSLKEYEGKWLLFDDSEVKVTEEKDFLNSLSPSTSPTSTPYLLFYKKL
SMILES,"activity change, negative = inhibition",Potency
COc1ccc(-c2nc3cnc(N4CCN(C)CC4)nc3n(C)c2=O)cc1,-10.2% (inactive),
CC(C)=CCC/C(C)=C/CC/C(C)=C/CC/C(C)=C/CC/C(C)=C/CC/C(C)=C/CC/C(C)=C/CC/C(C)=C/CC/C(C)=C/CO,-2.81% [at 114 µM] (inactive),
COc1ccccc1-c1ccc2ncnc(Nc3ccccc3)c2c1,-23% (inactive),
COc1ccc2[nH]cc(CCNc3ccnc(-c4ccc5c(c4)OCO5)n3)c2c1,-20.6% (inactive),
C=C(C)[C@H]1CC=C(C)C(=O)C1,-2.05% [at 114 µM] (inactive),
N#Cc1ccccc1-c1cncnc1NCc1cccnc1,-3.65% [at 114 µM] (inactive),
CN1CCN(c2nc(-c3cccc(NS(C)(=O)=O)c3)nc3ccccc23)CC1,-15.1% [at 114 µM] (inactive),
CS(=O)(=O)Nc1cccc(-c2nc(NCc3cccs3)c3ccccc3n2)c1,-13.6% [at 114 µM] (inactive),
Cc1ccccc1-c1cncnc1NCCN1CCOCC1,0.509% [at 114 µM] (inactive),
CN(N=O)C(=O)N[C@H]1[C@@H](O)[C@H](O)[C@H](CO)O[C@@H]1O,-4.01% (inactive),
CC(C)(O/N=C(\C(=O)N[C@@H]1C(=O)N2C(C(=O)[O-])=C(C[n+]3ccccc3)CS[C@@H]12)c1csc(N)n1)C(=O)O,14.6% (inactive),
N#Cc1cccc(-c2ccc3ncnc(NCc4ccccc4)c3c2)c1,,15.8 µM (active)
Cc1nc2cnc(N(C)C)nc2n(-c2ccccc2)c1=O,-8.6% (inactive),
C#C[C@]1(OC(C)=O)CCC2C3CCC4=CC(=O)CCC4C3CC[C@]21C (stereo not given in full),-14.8% [at 114 µM] (inactive),
O=c1c(-c2ccc(Cl)cc2)nc2cnc(N3CCOCC3)nc2n1Cc1ccc(F)cc1,-7.7% (inactive),
CCNc1ncc2nc(-c3cccs3)c(=O)n(-c3ccccc3)c2n1,-9.24% (inactive),
NC(=O)c1cc[n+](CC2=C(C(=O)O)N3C(=O)[C@@H](NC(=O)[C@H](c4ccccc4)S(=O)(=O)[O-])[C@@H]3SC2)cc1,12.1% (inactive),
CN(C)C(=O)c1ccc(-c2nccc(N(C)Cc3ccco3)n2)cc1,-5.32% (inactive),
COc1ccc2[nH]cc(CCNc3ncnc4ccc(-c5ccc6c(c5)OCO6)cc34)c2c1,-13% (inactive),
COc1cccc(-c2cc(NCc3ccccc3OC)ncn2)c1,-23.9% (inactive),

SMILES,"activity change, negative = inhibition",Potency
Cc1noc(C)c1-c1nc(NC2CCNCC2)c2ccccc2n1,-9.66% (inactive),
Clc1ccccc1-c1ccc2ncnc(NC3CCNCC3)c2c1,-10.4% (inactive),
Cc1nc2cnc(Oc3cccc(Cl)c3)nc2n(C2CC2)c1=O,-8.95% (inactive),
N#Cc1cccc(-c2nccc(NCc3cccs3)n2)c1,-22.3% (inactive),
N#CCCn1c(=O)c(-c2cc(F)cc(F)c2)nc2cnc(Nc3ccccc3)nc21,-8.16% (inactive),
COc1cccc(Nc2ncc3nc(-c4ccccc4)c(=O)n(C)c3n2)c1,-1.33% (inactive),
COc1ccccc1-c1cc(-n2ccnc2)ncn1,-14.1% (inactive),
COc1cccc(Cn2c(=O)c(CCc3ccccc3)nc3cncnc32)c1,-12.4% (inactive),
CNc1nc(-c2ccccc2C)nc2ccccc12,-20.3% (inactive),
c1ccc2c(NC3CC3)nc(-c3ccoc3)nc2c1,-24.9% (inactive),
COc1ccc2[nH]cc(CCNc3ccnc(-c4ccc(C(=O)N(C)C)cc4)n3)c2c1,-15.5% (inactive),
CN1CCN(c2ncnc3ccc(-c4cccc(NS(C)(=O)=O)c4)cc23)CC1,-8.2% (inactive),
CCNc1ncc2nc(-c3ccc(OC)cc3)c(=O)n(Cc3ccc(F)cc3)c2n1,-6.06% (inactive),
O=c1c(-c2ccccc2)coc2cc(O)cc(O)c12,,56.2 µM (active)
COc1ccc(CNc2ccnc(-c3ccoc3)n2)c(OC)c1,-25% (inactive),
CCC[C@H]1C(=O)N2C(N(C)C)=Nc3ccc(C)cc3N2C1=O,-5.06% (inactive),
Cc1ccccc1-c1ccc2ncnc(N(C)C)c2c1,-12.1% (inactive),
CN(C)c1ccc(-c2cncnc2NCc2cccnc2)cc1,-10.8% (inactive),
CC1(C)O[C@@H]2C[C@H]3[C@H]4C[C@H](F)C5=CC(=O)C=C[C@@]5(C)[C@@H]4[C@H](O)C[C@]3(C)[C@]2(C(=O)CO)O1,-4.82% (inactive),
CN(C)Cc1ccccc1-c1nccc(NC2CC2)n1,-8.23% [at 114 µM] (inactive),
